Source: PubChem BioAssay AID1508600 (Functional Genomics Laboratory (NCATS/FGL), 2020)
In all, about 53,000 sequences went through this assay and about 3,700 (7%) were called active. This is one part of a sample in which actives are shown more often than they occur. Values without a mark were called inactive.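 How the source made its calls: active means gene knockdowns whose robust z-score for IL-1 alpha signal is at least 2 or at most -2, so actives lie on both sides; inactive means the rest.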

experiment: Components of the Cytosolic LPS Sensing Pathway: Gene Identification via Genome-wide siRNA Screen; details: RAW264.7 macrophages, IL-1a HTRF, actives lie on both sides, screened at 100 nM (by protocol), cells primed 5 h with Pam3CSK4 first;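 further: robust z of the log signal after scaling to non-targeting control siRNA wells of the plate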
In short: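 Cells (RAW264.7, 1×10^4 per well) were transfected with siRNA at 100 nM and cultured 48h at 37 degrees C. Pam3CSK4 was added for 5 hours; LipidA transfection followed for 24 hour. IL-1a was then measured by HTRF.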

Row | Sequence | z-score
1 | GGAUUUGAAAUAGGAAUAGTT against Sh3yl1 | 0.689
2 | GGAUGAACAACUCUAGGCCTT against Mafk | -0.736
3 | UAUGACUCCACUCUUCUCUTT against Olfr1158 | -2 (active)
4 | GGACGAGUCACACUUUGGATT against Cdyl2 | -0.328
5 | GGAAGGACUAUUUUCUUUCTT against Trak1 | 1.5
6 | CCCUAGUUACCAAUUCCACTT against Olfr293 | 2.61 (active)
7 | CGGAUUUUGAAGUACACCGTT against Alg8 | 0.207
8 | GGACACACUCUACUUCCCATT against Mrgprg | -0.196
9 | GGAGAACAUCAAGAACAAUTT against Ap2m1 | 2.08 (active)
10 | GGCUGCUAUCAUGGAAUUATT against Ppp2cb | 0.924
11 | ACCCUCACCUCGCAUGACUTT against Pcbd2 | -1.57
12 | GGAAAAGCAGACAUGUGAUTT against Dedd | -0.875
13 | GGCUCACAAUUGCUGUGUATT against Psg23 | -0.566
14 | GCAUGCAUGCUAUUGUUUUTT against 4931431C16Rik | 0.336
15 | CCUUCUGUAGUUGGAAUCATT against Them5 | 1.41
16 | GGAACUCAUGUGAAGCUCCTT against Ssu72 | -0.544
17 | GCUUUUGGUACAGGAUGCCTT against 5830411N06Rik | -2.68 (active)
18 | GCCACAACCACCUGAACUUTT against Amigo1 | -0.854
19 | CCUAGUCCUGAUUUAUCAGTT against Ddx39b | -2.02 (active)
20 | GGAAUUUUACCUUUUGGAUTT against Tm9sf3 | 0.408
21 | GGGUGAAUUUCCACCUUAUTT against Sgce | -0.521
22 | GGCUUGGUGUUUUGAUUAGTT against Rogdi | 1.6

Row | Sequence | z-score
23 | CCUUUUUGAGGAAUUUGGATT against Scaf8 | -0.0964
24 | GGCCCAGGAUAUUUUAGUUTT against Atg9b | -0.553
25 | GGAGAAGGUCGAAAAGCCUTT against Rybp | -2.01 (active)
26 | GGUGUUUUCUGUGCUGUGATT against Klhdc3 | -1.55
27 | GGAAUUUUGGUAGGUUUUATT against Tlcd4 | 1.36
28 | GGCCAGUGUAUUUGACCUGTT against Slc22a18 | -1.24
29 | GGAAGUUUGUAGAGUAUGUTT against Xylt1 | -0.187
30 | GGACUCCUUCCACCACAAUTT against Aifm2 | -0.2
31 | GGCAGAAAGUAAAUCCGUGTT against Exoc3l4 | -1.22
32 | GGACCAAGCUGUUAUUAACTT against Dhodh | 0.46
33 | CCCACUAAAAUCCUAUCUCTT against Ggta1 | -2.57 (active)
34 | GCCAGCUAAAGAAGUCUAUTT against Gpr17 | 2.81 (active)
35 | GGCUAUGUUAAUUUGUCCCTT against Hc | 0.00272
36 | GGUCCAGAGGAUGAACAGATT against Crcp | 0.551
37 | CGAUUUAAAGUAGUAGUGGTT against Dusp28 | -1.13
38 | GGCACCUUGGAGUUACAUATT against Pcdha10 | -0.24
39 | CCGUGCACAACAUUGCCUATT against Qtrt1 | -0.552
40 | GGUAGAAGAAUGCAUAAUGTT against Sema3e | 0.82
41 | GUUGGCAUAUUUUAUGGCATT against Olfr1033 | 1.28
42 | GCUCUGUGGACUUCUUGGATT against Znrf4 | -0.687
43 | GGAUAAUGGAGCAAAUUGCTT against Slc22a1 | -0.522
44 | GGUAUUGAAAUGGAAAAGGTT against D6Wsu163e | -1.2

Row | Sequence | z-score
45 | CCAAUGCUUGUGAUAAGCCTT against Krt33a | -0.105
46 | GGAAUAACAGCCUUGUAUUTT against Slc25a15 | -0.145
47 | GGAUCUGAAGGUGAUGUCATT against H2-Q10 | -2.72 (active)
48 | GGAAAGAAACAGAAGCACATT against Il21 | -0.511
49 | GGCAAUACGUAACAUGCCATT against Slc6a4 | -0.148
50 | CCUUGUCCCUUUACCUCAATT against Plk5 | -1.39
51 | GGAAAGACAAAAUCUAUGATT against Peg3 | -0.777
52 | GGAGUUUCACCAGAAGGCUTT against Ttc24 | 1.63
53 | GGCCAGUGGAGGAAUAUGATT against 1300017J02Rik | -0.383
54 | GGAUUCAGCAAAUGCUUCCTT against Rcor3 | 2.31 (active)
55 | GGAAGAAAACGCAACUAUATT against Atp1b3 | 0.246
56 | CCUGCUUGCCAACACCAUATT against Slc39a13 | -2.2 (active)
57 | GGACAGCUUCCGAAACUAUTT against Miox | 0.349
58 | AGUGAAGAAAUGUUUGACATT against Raet1b | -1.08
59 | GCUUGACGCGAACUUACCATT against Endog | 2.35 (active)
60 | GGGCCUUCAAAAAACUGCCTT against Eva1b | 1.75
61 | GGGUUUCUGUUAAUCCACATT against H3c8 | -1.38
62 | GGGAAUGGAAACGGCCAUGTT against Nmt1 | 2.02 (active)
63 | CGUGGACUUUAAGGAGCUGTT against Gdf7 | -0.299
64 | GCCGAUAGCAUAGACAGUGTT against Kansl2 | 0.6
65 | CUACAGUGGCAAUAAUAUUTT against Rpl30 | 0.425
66 | GGAUCUAUUGAUGGUUCAUTT against Tprkb | -1.68

Row | Sequence | z-score
67 | GGUUUCAUUUUUCGAGGAGTT against Cit | -0.269
68 | GCACCAUUAAGGUUGCCAATT against Nudt11 | -1.16
69 | GGAGAGCUGGUGUUUUAGATT against Tnfrsf17 | 2.74 (active)
70 | GCAUGUUAAGCCUUGUAUATT against Tnpo1 | -1.67
71 | GUCUACCAGAUCCUUCCCUTT against H2-Q8 | -2.25 (active)
72 | GGAGGAUUACAACACUGUUTT against Enpp3 | -0.617
73 | GGACGCAUGAUGUGGGUUCTT against Tmem41a | -0.626
74 | GGAGCUGCUGUUAAUUCCATT against Col5a3 | 1.3
75 | CCGUGCCAAACUUCUUACUTT against 2610528J11Rik | -0.1
76 | GCUACGGACCAUGUUCAAGTT against Nxpe4 | 2.93 (active)
77 | GCAAGAGACCUUGUUAUAGTT against Cttnbp2nl | -0.426
78 | GCUCCUCUCAGGUGUACGATT against B9d2 | 2.23 (active)
79 | GGAUUAUCAAUGAAUAGCATT against Gabrb2 | 0.913
80 | GGGAAUACAUUUUAUCUUCTT against Cpox | -0.16
81 | GGGAAGCUGAUUAUACAUUTT against Serpinf1 | 3.22 (active)
82 | GGAUAUCUCGGGUUGAAUUTT against Aurka | -1.38
83 | GCUAUGGAUCAAAGAAUUATT against Senp1 | 0.204
84 | GCUGUACCACAACUAGUCATT against Cdc7 | 0.977
85 | GGAUGAUCGCUUUUGCUAUTT against Caly | 2.02 (active)
86 | CCACGAGGAGCUCAUUUUCTT against Dhfr | 0.385
87 | GGCCAGGACCUAAAUACAATT against Tmem231 | 3.25 (active)
88 | GGCUGCCUAUCCCUAAACUTT against Cpt2 | -0.625

Row | Sequence | z-score
89 | UAGAAUUGAUUGAGGACUCTT against Ly6c1 | 0.602
90 | GGACCCAAGAAGAUGACGUTT against 0610010K14Rik | -0.694
91 | GGAAUGCAAUGACAAAUGATT against Kank3 | 0.198
92 | GGAAAAAGAUGUCCUAUCUTT against Rufy2 | -1.08
93 | GGAAAAUGGUUGGUACUUUTT against Vwc2 | 0.219
94 | GGAGCAGCAGAAGAUCCUUTT against Olfr47 | 2.52 (active)
95 | GGAAAAGAAGACAUUUCUCTT against Osbpl8 | -0.565
96 | GGGAAACAAGCAUCUUCUGTT against Bmp5 | -0.474
97 | GCAACACAAACACUGGCUATT against D930020B18Rik | -1.57
98 | GCUAGACUUCUUUGUGCGATT against Abhd8 | 0.656
99 | GGAAGAGCCAGUGGUAUAATT against Ccdc171 | 0.164
100 | CGAUUUGCCUUAUUUUUCATT against Litaf | 1.23
101 | GGUAUGGAUGAAGAACUAGTT against Pdhb | 1.62
102 | GCAUUGGUGUUUAGUUGGUTT against Gdf2 | 1.11
103 | GGACAAACGGGAAAAGAAGTT against Sprr2d | -2.04 (active)
104 | GGCAGCAUGAUUAUUUCAATT against Gm4861 | -0.0747
105 | CGCAGACAGAGACAACCUGTT against Casp6 | -0.73
106 | GGUAAGCUAGGUUGCCCACTT against Gabarapl1 | 1.91
107 | CGAGAGUAGCUUGUUGCUGTT against Rhobtb3 | 0.359
108 | ACACCUGCCUGCAUCUACUTT against Tcp10a | 1.5
